Source: PubChem BioAssay AID485344 (National Center for Advancing Translational Sciences (NCATS), 2010)
Out of some 340,000 compounds screened, about 6,900 (2%) were called active. Rule as the data show it: active = inhibition above about 30%; inactive = below that, where a call was filed. The full list was thinned out, with actives kept by preference.

molecular target: D(2) dopamine receptor (Homo sapiens) (UniProt P14416); experiment: HTS Assay for Allosteric Antagonists of the Human D2 Dopamine Receptor: Primary Screen for Antagonists; conditions: HEK293 TREx D2 cells, calcium flux, dopamine EC80; at 10 µM; stronger effect = higher value; also: 0% is about no effect
Sequence (P14416 whole entry, looked up): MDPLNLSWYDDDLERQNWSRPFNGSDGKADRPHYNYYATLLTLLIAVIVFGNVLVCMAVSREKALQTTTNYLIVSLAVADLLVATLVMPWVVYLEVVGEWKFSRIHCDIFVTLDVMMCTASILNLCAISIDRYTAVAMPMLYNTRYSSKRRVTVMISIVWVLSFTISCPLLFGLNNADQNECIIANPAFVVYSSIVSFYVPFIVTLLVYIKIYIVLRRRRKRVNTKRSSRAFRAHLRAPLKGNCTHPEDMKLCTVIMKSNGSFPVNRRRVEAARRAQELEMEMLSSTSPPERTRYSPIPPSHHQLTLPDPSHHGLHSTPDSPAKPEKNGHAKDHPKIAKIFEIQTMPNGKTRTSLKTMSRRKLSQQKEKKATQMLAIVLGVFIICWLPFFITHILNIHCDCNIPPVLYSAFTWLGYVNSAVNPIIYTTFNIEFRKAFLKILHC
Outline: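 Measurement of antagonist activity uses fluorescent calcium dye in inducible HEK293 T-REx D2 cells: 10 s baseline, compound addition with 180 s read, EC80 dopamine addition with a further 180 s read.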

inhibition, inactive:
CCOC(=O)N1CCN(S(=O)(=O)c2ccc3c(c2)C(C)C(=O)N3)CC1 (centres undefined) -7.55%
Cc1ccc(CSc2ccc(S(=O)(=O)N3CCCCC3)cn2)cc1 -10.3%
COc1ccc(N2CCN(C(C)=C3C(=O)c4ccccc4C3=O)CC2)cc1 14.9%
CC(C)Oc1ccc(C(=O)NCC(=O)Nc2ccc3c(c2)CCC3)cc1 -1.68%
CC(C)OC(=O)CN1C(=O)C(=O)c2ccccc21 2.86%
Cc1nn(Cc2ccccc2)c(C)c1CNC(=O)c1ccc(F)c(S(=O)(=O)N2CCOCC2)c1 5.64%
CCN(CC(=O)Nc1cc(Cl)ccc1C)C(=O)CSCc1ccccc1 6.06%
CC(C)(C)C(=O)CSc1ccc(S(=O)(=O)N2CCCC2)cn1 5.12%
C[C@@H](NC(=O)c1nc[nH]c1C(=O)N1CCN(C(=O)OC(C)(C)C)CC1)c1ccccc1 4.62%
CC(NC(=O)CN(C)S(=O)(=O)c1ccc(F)cc1)C1CC2CCC1C2 (centres undefined) 2.6%
CN(c1ccccc1)S(=O)(=O)c1cccc(NC(=O)Cc2ccc(Cl)cc2)c1 -11.8%
COc1ccc(N2CCN(Cc3nnc(-c4ccccc4)o3)CC2)cc1 9.11%
O=C(CO/N=C/c1ccc(OC(F)F)cc1)NCc1ccc(F)cc1 4.16%
CCOc1ccc(CCNC(=O)COC(=O)CCS(=O)(=O)c2ccc(C)cc2)cc1OCC -15.8%
CCOC(=O)N1CCC(NC(=O)COc2cc(=O)n(C)c3ccccc23)CC1 7.2%
Cc1ccc(N(C(=O)CC2NC(=O)NC2=O)C2(C(=O)NC3CCCC3)CCCCC2)cc1 (centres undefined) -9.9%
CCOC(=O)C1(CCOC)CCN(Cc2ccc(C(=O)OC)cc2)CC1 5.1%
CC(=O)Nc1cccc(C(=O)OCC(=O)Nc2nnc(-c3ccccc3)o2)c1 -0.603%
O=C(CC(c1ccccc1)c1ccccc1)NCC(O)c1ccc([N+](=O)[O-])cc1 (centres undefined) -8.44%
COc1ccc(-n2c(SCC(=O)NCc3ccco3)nnc2-c2c[nH]c3ccccc23)cc1 -8.02%
CC1CCCN(C(=O)c2cc(-c3ccco3)nc3ccccc23)C1 (centres undefined) -3.9%
COc1ccccc1N1CC(O)=C(c2nc3ccccc3s2)C1=N 16.1%
COC(=O)c1sc(NC(=O)COC(=O)C2CCC2)c(C(=O)OC)c1C 3.68%
COCCn1cnnc1SCC(=O)Nc1cccc(S(=O)(=O)N2CCCCC2)c1 3.75%
CS(=O)(=O)c1ccc2nc(NC(=O)C3C4C=CC(C4)C3C(=O)O)sc2c1 (centres undefined) -4.77%
CCOC(=O)COc1cc(O)c2c(=O)cc(-c3ccccc3)oc2c1 3.55%
Cc1ccc2c(CN3CCN(S(=O)(=O)c4ccccc4C(F)(F)F)CC3)cc(=O)oc2c1 -23.9%
CCCCn1c(N)c(N(CCOC)C(=O)c2cccc(OCc3ccccc3)c2)c(=O)[nH]c1=O -3.21%
Cc1cc(C)nc(SCC(=O)N(C)C)n1 7.94%
O=C(CSCc1ccc(Cl)cc1)N1CCN(Cc2ccc3c(c2)OCO3)CC1 15.1%
O=[N+]([O-])c1ccc(N2CCN(CC(O)COc3ccccc3)CC2)cc1 (centres undefined) -9.55%
CCc1ccccc1NC(=S)N(CCN1CCCCCC1)Cc1ccco1 -0.524%
Cc1cccc(-n2c(Cc3cc(=O)[nH]c(=O)[nH]3)nnc2SC(C)C)c1 -16%
COc1cccc(OCc2cc(C(=O)N3CCN(C(=O)c4ccco4)CC3)no2)c1 -3.13%
COc1ccc2cc1Oc1ccc(cc1)C[C@H]1c3cc(c(OC)cc3CCN1C)Oc1c(O)c(OC)cc3c1[C@H](C2)N(C)CC3 -8.18%
CSCCC(NC(=O)c1ccccc1)C(=O)N1CCCCCCC1 (centres undefined) -18.4%
CC(=O)Nc1ccc(S(=O)(=O)NC(C)C(=O)OCCOc2ccc(F)cc2)cc1 (centres undefined) 8.18%
C/C(=N\NC(=O)CC(C)C)c1c(C(F)(F)F)[nH]n(-c2nc3ccccc3s2)c1=O -4.59%
O=C(CN1CCN(C/C=C/c2ccccc2)CC1)Nc1ccc(F)cc1F 6.36%
COc1ccccc1CNC(=O)COC(=O)CNS(=O)(=O)c1ccc(NC(C)=O)cc1 4.15%
Cc1ccc(CN2CC(C(=O)NNC(=O)Cn3ccc(C(F)(F)F)n3)CC2=O)cc1 (centres undefined) 9.85%
CCOC(=O)C1CCN(C(=O)c2ccccc2N(C)S(=O)(=O)c2ccccc2)CC1 -8.5%
CN(CC(=O)Nc1ccc(OC(F)(F)F)cc1)C(=O)C1CCC1 -3.8%
COc1cc(C(CCN2CCN(c3ccccc3)CC2)c2c(OC)cc(OC)c3ccc(=O)oc23)cc(OC)c1OC (centres undefined) 23%
COc1cccc(N2CC(NS(=O)(=O)c3ccc(Cl)cc3)CC2=O)c1 (centres undefined) 12%
O=C(CSc1ncnc2sccc12)N1CCN(C(=O)c2cccs2)CC1 30%
CC(=O)Nc1ccc(-c2csc(NC(=O)Nc3ccccc3)n2)cc1 0.929%
CN(CC(=O)Nc1ccc(F)cc1)CC(=O)Nc1ccc(Cl)c(S(=O)(=O)N2CCOCC2)c1 -2.29%
COc1ccc(N2CCN(C(=O)CCNC(=O)c3ccc(Br)cc3)CC2)cc1 -5.34%
Nc1c(C(=O)OCC(=O)Nc2ccc(OC(F)F)cc2)[nH]c(=O)[nH]c1=O 0.0124%
COc1ccc(OC)c(NC(=S)N2CCc3ccccc3C2)c1 16.6%
Cc1c(NC(=O)CN2C(=O)C(=O)N(Cc3ccccc3)C2=O)c(=O)n(-c2ccccc2)n1C -13.5%
Cc1ccc(S(=O)(=O)N2CCOCC2)cc1NC(=O)COC(=O)c1cnccn1 -7.64%
Cc1ccc(NC(=S)N(CCCN2CCCC2)Cc2cccn2Cc2ccc(Cl)cc2)cc1 3.46%
COc1cccc(CNS(=O)(=O)c2ccc3c(c2)CC(C)N3C(C)=O)c1 (centres undefined) -5.54%
CCOc1ccc(C(O)Cn2c(=N)n(CCN3CCCCC3)c3ccccc32)cc1 (centres undefined) -7.44%
O=C(c1ccco1)N1CCN(C(=O)c2ccc(COc3ccc(F)cc3)o2)CC1 1.11%
CCCc1ccc(C(=O)COC(=O)CN2C(=O)NC3(CCCCC3C)C2=O)cc1 (centres undefined) -19.2%
CN(CC(=O)NCc1ccc2c(c1)OCO2)CC(=O)Nc1ccc(F)c(F)c1F -25.8%
COc1ccc(CNC(=O)COc2ccccc2C(=O)c2cnn(-c3ccccc3)c2)cc1OC 7.52%
CC1CCCC(NC(=O)c2cc(S(=O)(=O)N3CCCCC3)ccc2Cl)C1C (centres undefined) -4.83%
CC(Oc1ccc(F)cc1)C(=O)Nc1cc(S(=O)(=O)N2CCOCC2)ccc1N1CCN(C)CC1 (centres undefined) -1.88%
Cc1ccc(NC(=O)Nc2cccc(C(F)(F)F)c2)nc1 -7.91%
Cc1ccccc1Nc1nc(N)nc(COC(=O)CCC(=O)c2ccc(F)cc2)n1 2.44%
Cc1ccc(C)c(S(=O)(=O)Nc2cccc(-n3cnnn3)c2)c1 4.04%
Cc1nnc(SCC(=O)NNC(=O)c2ccc(Cl)cc2)n1CC1CCCO1 (centres undefined) -10.1%
Cc1ccc(NC(=O)c2cccc(S(=O)(=O)N3CCCc4ccccc43)c2)nc1 7.09%
Cc1ccc(NC(=O)CC2S/C(=N/N=C3\CCCc4ccccc43)NC2=O)cc1 (centres undefined) -3.76%
CC(NC(=O)c1ccccc1SCC(=O)N1CCCC1)c1ccccc1 (centres undefined) 5.13%
Cc1ccc(Cl)cc1NC(=O)COC(=O)C1CCCCC1 -6.03%
CC(=O)c1cccc(CN2CCC(CO)(Cc3ccccc3)CC2)c1 3.1%
COC(=O)C1CCN(C(=O)NC2CC(=O)N(c3ccc4c(c3)OCCO4)C2)CC1 (centres undefined) 10.2%
COc1ccc(CNC(=O)Cc2ccc(-c3ccccc3)cc2)cc1OC 20.3%
COC(=O)c1ccc(COC(=O)CNC(=O)c2cccc(OC)c2)o1 -4.34%
Cc1n[nH]c(=O)c2c(NC(=O)COC(=O)c3ncc(Cl)c(Cl)c3Cl)oc(C)c12 -6.33%
Cc1[nH]c2ccccc2c1C(=O)CN1CC(C)CC(C)C1 (centres undefined) 14.4%

inhibition, active:
Cc1ccc(NC(=S)N(CCN2CCCCC2)Cc2ccco2)cc1C 50.8%
Cn1c(=O)[nH]c(=O)c2c1nc(N(CCO)Cc1ccccc1)n2Cc1ccccc1Cl 73.5%
COc1ccc(CCC(C)N2CCc3ccccc3C2)cc1 (centres undefined) 55%
CS(=O)(=O)N(CC(=O)N1CCCC1)Cc1ccccc1 47.1%
Cc1nnc(NC(=O)CSc2nc(C3CCCCC3)nc3ccccc23)s1 35.4%
O=C(CCC(=O)c1cccs1)NCc1ccccc1 34.9%
O=C(Nn1cnc2ccccc2c1=O)c1ccccc1 31.2%
c1ccc(-c2cnc(CN3CCN(c4ccccc4)CC3)o2)cc1 77.7%
Cc1ccc(C)c(NS(=O)(=O)c2ccc(OCC(=O)NCc3cccnc3)cc2)c1 42.3%
CC(C)C(=O)NCc1cc(-c2ccc(Cl)cc2)no1 41.7%
CCO[C@H]1OC(C(=O)N2CCCCCCC2)=C[C@@H](c2ccc(C(F)(F)F)cc2)[C@@H]1CCCO 30.3%
CCOc1ccccc1OCCCNCc1ccccc1 50%
CCNS(=O)(=O)c1ccc(NC(=O)Nc2cccc(C(F)(F)F)c2)cc1 38.4%
Cc1ccccc1OCC(O)CN1CCN(c2ccccn2)CC1 (centres undefined) 87.2%
Clc1ccccc1CSc1nnc(-c2ccco2)c(-c2ccco2)n1 34.6%
CC1CN(CCCOc2ccccc2-c2ccccc2)CC(C)O1 (centres undefined) 49.7%
CCCc1nc2ccccc2c(C(=O)OCc2nnc(-c3cc(OC)c(OC)c(OC)c3)o2)c1CC 38%
O=[N+]([O-])c1ccccc1OCCCCN1CCCCC1 93.9%
